Assay results taken from the supplement of paper PMC4466140.

Each binder was assayed against AgAbp1 (assay: SPOT peptide array binding signal intensity (averaged, normalized) (arbitrary units (background-subtracted, floor 0; scale differs between SH3 domains)); higher = stronger binding of the SH3 domain to the peptide).
Description: (§1)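 GST-tagged SH3 domains from S. cerevisiae (Sc), A. gossypii (Ag), C. albicans (Ca) and S. pombe (Sp) were incubated at 10 ug/ml overnight at 4 C on cellulose SPOT membranes carrying 292 synthetic 15-mer peptides mined from the S. cerevisiae proteome (cysteines replaced by serines). Binding was detected with anti-GST antibody, HRP secondary and chemiluminescence, quantified with Genespotter, and reported as normalized spot intensities averaged over biological replicates.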

Binder	SPOT peptide array binding signal intensity
RRLRDKYKLPIVDAD	38

These binders were tested against AgBbc1 in the same assay as above.
Description: as §1

Binder	SPOT peptide array binding signal intensity
RRLRDKYKLPIVDAD	20.8

These binders were tested against AgBem1-D1 in the same assay as above.
Description: as §1

Binder	SPOT peptide array binding signal intensity
RRLRDKYKLPIVDAD	52

The binders below were run against AgBzz1-D1 in the same assay as above.
Description: as §1

Binder	SPOT peptide array binding signal intensity
RRLRDKYKLPIVDAD	32

Each binder was assayed against AgBzz1-D2 in the same assay as above.
Description: as §1

Binder	SPOT peptide array binding signal intensity
RRLRDKYKLPIVDAD	61.5

The binders below were run against AgCyk3 in the same assay as above.
Description: as §1

Binder	SPOT peptide array binding signal intensity
RRLRDKYKLPIVDAD	1

What follows are binders tested against AgFus1 in the same assay as above.
Description: as §1

Binder	SPOT peptide array binding signal intensity
RRLRDKYKLPIVDAD	163

Each binder was assayed against AgHof1 in the same assay as above.
Description: as §1

Binder	SPOT peptide array binding signal intensity
RRLRDKYKLPIVDAD	17

These binders were tested against AgHse1 in the same assay as above.
Description: as §1

Binder	SPOT peptide array binding signal intensity
RRLRDKYKLPIVDAD	748

What follows are binders tested against AgLsb1 in the same assay as above.
Description: as §1

Binder	SPOT peptide array binding signal intensity
RRLRDKYKLPIVDAD	6

Each binder was assayed against AgLsb4 in the same assay as above.
Description: as §1

Binder	SPOT peptide array binding signal intensity
RRLRDKYKLPIVDAD	18

Each binder was assayed against AgMyo5 in the same assay as above.
Description: as §1

Binder	SPOT peptide array binding signal intensity
RRLRDKYKLPIVDAD	0.75

The binders below were run against AgNbp2 in the same assay as above.
Description: as §1

Binder	SPOT peptide array binding signal intensity
RRLRDKYKLPIVDAD	63

These binders were tested against AgRvs167 in the same assay as above.
Description: as §1

Binder	SPOT peptide array binding signal intensity
RRLRDKYKLPIVDAD	3.33

Each binder was assayed against AgSho1 in the same assay as above.
Description: as §1

Binder	SPOT peptide array binding signal intensity
RRLRDKYKLPIVDAD	83

What follows are binders tested against AgSla1-D1-D2 in the same assay as above.
Description: as §1

Binder	SPOT peptide array binding signal intensity
RRLRDKYKLPIVDAD	299

Each binder was assayed against AgSla1-D3 in the same assay as above.
Description: as §1

Binder	SPOT peptide array binding signal intensity
RRLRDKYKLPIVDAD	3

These binders were tested against CaAbp1-D1 in the same assay as above.
Description: as §1

Binder	SPOT peptide array binding signal intensity
RRLRDKYKLPIVDAD	311

These binders were tested against CaAbp1-D2 in the same assay as above.
Description: as §1

Binder	SPOT peptide array binding signal intensity
RRLRDKYKLPIVDAD	326

Each binder was assayed against CaBbc1 in the same assay as above.
Description: as §1

Binder	SPOT peptide array binding signal intensity
RRLRDKYKLPIVDAD	13

The binders below were run against CaBem1-D1 in the same assay as above.
Description: as §1

Binder	SPOT peptide array binding signal intensity
RRLRDKYKLPIVDAD	5.5

These binders were tested against CaBzz1-D1 in the same assay as above.
Description: as §1

Binder	SPOT peptide array binding signal intensity
RRLRDKYKLPIVDAD	180

Each binder was assayed against CaBzz1-D2 in the same assay as above.
Description: as §1

Binder	SPOT peptide array binding signal intensity
RRLRDKYKLPIVDAD	34.5

Each binder was assayed against CaCyk3 in the same assay as above.
Description: as §1

Binder	SPOT peptide array binding signal intensity
RRLRDKYKLPIVDAD	3

Each binder was assayed against CaFus1 in the same assay as above.
Description: as §1

Binder	SPOT peptide array binding signal intensity
RRLRDKYKLPIVDAD	318

These binders were tested against CaHof1 in the same assay as above.
Description: as §1

Binder	SPOT peptide array binding signal intensity
RRLRDKYKLPIVDAD	0.5

Each binder was assayed against CaHse1 in the same assay as above.
Description: as §1

Binder	SPOT peptide array binding signal intensity
RRLRDKYKLPIVDAD	12.2

These binders were tested against CaLsb1 in the same assay as above.
Description: as §1

Binder	SPOT peptide array binding signal intensity
RRLRDKYKLPIVDAD	1

The binders below were run against CaLsb4 in the same assay as above.
Description: as §1

Binder	SPOT peptide array binding signal intensity
RRLRDKYKLPIVDAD	13

These binders were tested against CaMyo5 in the same assay as above.
Description: as §1

Binder	SPOT peptide array binding signal intensity
RRLRDKYKLPIVDAD	1.5

The binders below were run against CaNbp2 in the same assay as above.
Description: as §1

Binder	SPOT peptide array binding signal intensity
RRLRDKYKLPIVDAD	102

What follows are binders tested against CaRvs167 in the same assay as above.
Description: as §1

Binder	SPOT peptide array binding signal intensity
RRLRDKYKLPIVDAD	5.5

The binders below were run against CaRvs167-3 in the same assay as above.
Description: as §1

Binder	SPOT peptide array binding signal intensity
RRLRDKYKLPIVDAD	42.5

Each binder was assayed against CaSho1 in the same assay as above.
Description: as §1

Binder	SPOT peptide array binding signal intensity
RRLRDKYKLPIVDAD	241

The binders below were run against CaSla1-D1-D2 in the same assay as above.
Description: as §1

Binder	SPOT peptide array binding signal intensity
RRLRDKYKLPIVDAD	5

The binders below were run against CaSla1-D3 in the same assay as above.
Description: as §1

Binder	SPOT peptide array binding signal intensity
RRLRDKYKLPIVDAD	1.75

These binders were tested against ScAbp1 in the same assay as above.
Description: as §1

Binder	SPOT peptide array binding signal intensity
RRLRDKYKLPIVDAD	14.5

Each binder was assayed against ScBbc1 in the same assay as above.
Description: as §1

Binder	SPOT peptide array binding signal intensity
RRLRDKYKLPIVDAD	8.5

The binders below were run against ScBem1-D1 in the same assay as above.
Description: as §1

Binder	SPOT peptide array binding signal intensity
RRLRDKYKLPIVDAD	26

Each binder was assayed against ScBzz1-D1 in the same assay as above.
Description: as §1

Binder	SPOT peptide array binding signal intensity
RRLRDKYKLPIVDAD	18

The binders below were run against ScBzz1-D2 in the same assay as above.
Description: as §1

Binder	SPOT peptide array binding signal intensity
RRLRDKYKLPIVDAD	23

These binders were tested against ScCyk3 in the same assay as above.
Description: as §1

Binder	SPOT peptide array binding signal intensity
RRLRDKYKLPIVDAD	22

These binders were tested against ScFus1 in the same assay as above.
Description: as §1

Binder	SPOT peptide array binding signal intensity
RRLRDKYKLPIVDAD	115

Each binder was assayed against ScHof1 in the same assay as above.
Description: as §1

Binder	SPOT peptide array binding signal intensity
RRLRDKYKLPIVDAD	1

What follows are binders tested against ScHse1 in the same assay as above.
Description: as §1

Binder	SPOT peptide array binding signal intensity
RRLRDKYKLPIVDAD	1110

These binders were tested against ScLsb1 in the same assay as above.
Description: as §1

Binder	SPOT peptide array binding signal intensity
RRLRDKYKLPIVDAD	9

What follows are binders tested against ScLsb2 in the same assay as above.
Description: as §1

Binder	SPOT peptide array binding signal intensity
RRLRDKYKLPIVDAD	7.5

What follows are binders tested against ScLsb3 in the same assay as above.
Description: as §1

Binder	SPOT peptide array binding signal intensity
RRLRDKYKLPIVDAD	90

Each binder was assayed against ScLsb4 in the same assay as above.
Description: as §1

Binder	SPOT peptide array binding signal intensity
RRLRDKYKLPIVDAD	8

These binders were tested against ScMyo3 in the same assay as above.
Description: as §1

Binder	SPOT peptide array binding signal intensity
RRLRDKYKLPIVDAD	2.5

Each binder was assayed against ScMyo5 in the same assay as above.
Description: as §1

Binder	SPOT peptide array binding signal intensity
RRLRDKYKLPIVDAD	1.5

These binders were tested against ScNbp2 in the same assay as above.
Description: as §1

Binder	SPOT peptide array binding signal intensity
RRLRDKYKLPIVDAD	90

These binders were tested against ScPex13 in the same assay as above.
Description: as §1

Binder	SPOT peptide array binding signal intensity
RRLRDKYKLPIVDAD	0.5

What follows are binders tested against ScRvs167 in the same assay as above.
Description: as §1

Binder	SPOT peptide array binding signal intensity
RRLRDKYKLPIVDAD	3.33

The binders below were run against ScSho1 in the same assay as above.
Description: as §1

Binder	SPOT peptide array binding signal intensity
RRLRDKYKLPIVDAD	411

The binders below were run against ScSla1-D1-D2 in the same assay as above.
Description: as §1

Binder	SPOT peptide array binding signal intensity
RRLRDKYKLPIVDAD	36.5

Each binder was assayed against ScSla1-D3 in the same assay as above.
Description: as §1

Binder	SPOT peptide array binding signal intensity
RRLRDKYKLPIVDAD	13

The binders below were run against SpAbp1-D1 in the same assay as above.
Description: as §1

Binder	SPOT peptide array binding signal intensity
RRLRDKYKLPIVDAD	88.5

What follows are binders tested against SpBbc1 in the same assay as above.
Description: as §1

Binder	SPOT peptide array binding signal intensity
RRLRDKYKLPIVDAD	0.75

These binders were tested against SpBzz1-D1 in the same assay as above.
Description: as §1

Binder	SPOT peptide array binding signal intensity
RRLRDKYKLPIVDAD	56

What follows are binders tested against SpBzz1-D2 in the same assay as above.
Description: as §1

Binder	SPOT peptide array binding signal intensity
RRLRDKYKLPIVDAD	0.5

The binders below were run against SpCyk3 in the same assay as above.
Description: as §1

Binder	SPOT peptide array binding signal intensity
RRLRDKYKLPIVDAD	2.5

These binders were tested against SpHof1 in the same assay as above.
Description: as §1

Binder	SPOT peptide array binding signal intensity
RRLRDKYKLPIVDAD	54.5

The binders below were run against SpHof1-2 in the same assay as above.
Description: as §1

Binder	SPOT peptide array binding signal intensity
RRLRDKYKLPIVDAD	12

What follows are binders tested against SpHof1-3 in the same assay as above.
Description: as §1

Binder	SPOT peptide array binding signal intensity
RRLRDKYKLPIVDAD	318

Each binder was assayed against SpHse1 in the same assay as above.
Description: as §1

Binder	SPOT peptide array binding signal intensity
RRLRDKYKLPIVDAD	346

The binders below were run against SpLsb1 in the same assay as above.
Description: as §1

Binder	SPOT peptide array binding signal intensity
RRLRDKYKLPIVDAD	49.2

Each binder was assayed against SpLsb4 in the same assay as above.
Description: as §1

Binder	SPOT peptide array binding signal intensity
RRLRDKYKLPIVDAD	44

Each binder was assayed against SpMyo1 in the same assay as above.
Description: as §1

Binder	SPOT peptide array binding signal intensity
RRLRDKYKLPIVDAD	1.25

The binders below were run against SpNbp2 in the same assay as above.
Description: as §1

Binder	SPOT peptide array binding signal intensity
RRLRDKYKLPIVDAD	105

The binders below were run against SpPex13 in the same assay as above.
Description: as §1

Binder	SPOT peptide array binding signal intensity
RRLRDKYKLPIVDAD	9

The binders below were run against SpRvs167 in the same assay as above.
Description: as §1

Binder	SPOT peptide array binding signal intensity
RRLRDKYKLPIVDAD	0.833

These binders were tested against SpSla1-D1-D2 in the same assay as above.
Description: as §1

Binder	SPOT peptide array binding signal intensity
RRLRDKYKLPIVDAD	3

The binders below were run against SpSla1-D3 in the same assay as above.
Description: as §1

Binder	SPOT peptide array binding signal intensity
RRLRDKYKLPIVDAD	6
